# From the supplement of paper PMC13380429
# Values without a mark were called inactive.
# Test system: Vero E6 infected with SARS-CoV-2
# Experiment: inhibition of SARS-CoV-2 cytopathic effect; higher = more antiviral protection, active = above 15
# Settings: 48 h
SMILES,inhibition of SARS-CoV-2 cytopathic effect (1 nM) [%],inhibition of SARS-CoV-2 cytopathic effect (8.33 nM) [%],inhibition of SARS-CoV-2 cytopathic effect (100 nM),inhibition of SARS-CoV-2 cytopathic effect (833.33 nM),inhibition of SARS-CoV-2 cytopathic effect (10000 nM)
N[C@@H](CSS(=O)(=O)O)C(=O)O [S-sulfo-L-cysteine],-0.33,1.82,-0.09%,1.93%,0.23%
O=S(=O)(Cc1ccccc1)Nc1ccc(-c2ccc3c(cnn3-c3ccc(F)cc3)c2)c(C(F)(F)F)c1,0.84,1.44,-0.94%,2.01%,-3.81%
CCCCCCCCCC(=O)OC1(c2ccc(Cl)cc2)CCN(CCCC(=O)c2ccc(F)cc2)CC1 [haloperidol-decanoate],0.13,0.37,-2.1%,-0.9%,-1.91%
COc1ccc2c(c1)C(=O)N(CCc1ccc(S(=O)(=O)NC(=O)NC3CCCCC3)cc1)C(=O)C2(C)C [gliquidone],-1.78,2.65,2.68%,-0.14%,-0.29%
C/C=C(/C)C(=O)O[C@H]1C(C)=C[C@]23C(=O)[C@@H](C=C(CO)[C@@H](O)[C@]12O)[C@H]1[C@@H](C[C@H]3C)C1(C)C [ingenol-mebutate],-1.66,-1.76,-8.12%,-7.76%,-8.66%
Cc1nc(Nc2n[nH]c3c2CN(C(=O)N[C@H](CN(C)C)c2ccccc2)C3(C)C)c2sccc2n1,3.94,-1.34,-3.76%,-4.38%,-7.39%
CCCCC(F)(F)[C@@]1(O)CC[C@H]2[C@@H](CC(=O)[C@@H]2CCCCCCC(=O)O)O1 [lubiprostone],-0.41,-0.13,-0.73%,-1.89%,-0.01%
COc1ccc(Cl)c(Nc2ncnc3cc(OCC4CCN(C)CC4)c(OC)cc23)c1,-1.15,-0.25,-0.48%,-6.41%,-13.8%
Nn1cnc2cc3ccccc3cc2c1=O [centazolone],-0.59,0.85,0.4%,-1.41%,0.93%
NC1=N[C@@]2(c3cc(NC(=O)c4ccc(F)cn4)ccc3F)COC[C@H]2CS1,-3.54,-0.32,-4.37%,-2.3%,-4.47%
CC(=O)[C@H]1CC[C@H]2[C@@H]3CC=C4C[C@@H](OC(=O)CCC(=O)O)CC[C@]4(C)[C@H]3CC[C@]12C [pregnenolone-succinate],5.34,3.1,3.45%,5.79%,5.05%
CC(=O)Nc1nnc(S(N)(=O)=O)s1 [acetazolamide],-0.16,-1.99,-1.3%,-2.21%,-1.25%
CCOC(=O)[C@H](CCc1ccccc1)N[C@H]1CS[C@H](c2cccs2)CN(CC(=O)O)C1=O [temocapril],-2.77,-0.7,1.38%,-0.25%,-3.19%
CCOC(=O)Nc1nc2ccccc2[nH]1 [lobendazole],-9.74,-7.4,-4.73%,-6.72%,-11.2%
O=C(CCBr)N1CCN(C(=O)CCBr)CC1 [pipobroman],0.26,-0.92,-3.06%,-6.9%,-3.48%
CC(COc1ccccc1)NC(C)C(O)c1ccc(O)cc1 (stereo not given) [isoxsuprine],0.69,2,-0.95%,1.95%,-1.14%
COC[C@H](NC(=O)c1cnc(C)s1)C(=O)N[C@@H](COC)C(=O)N[C@@H](Cc1ccccc1)C(=O)[C@@]1(C)CO1 [oprozomib],0.33,3.66,38.6% (active),34.5% (active),24.7% (active)
N[C@@H](CC(=O)N1CCn2c(nnc2C(F)(F)F)C1)Cc1cc(F)c(F)cc1F [sitagliptin],-0.24,1.03,2.43%,3.7%,1%
CC(Cc1ccccc1)(NC(=O)CN)c1ccccc1 (stereo not given) [remacemide],0.2,0.62,-0.89%,0.88%,0.24%
CCO[C@@H]1OC(=O)C[C@@H]1NC(=O)[C@@H]1CCCN1C(=O)[C@@H](NC(=O)c1ccc(N)c(Cl)c1)C(C)(C)C,-2.56,-1.09,0.58%,0.04%,-2.79%
O=C(O)CCNc1cc(N2CCc3ccccc3CC2)nc(-c2ccccn2)n1,-2.6,1.21,0.26%,-1.21%,0.82%
